Reference: PubChem BioAssay (NCI)
About 83,000 compounds went through this panel and 20% of them were active in at least one assay; those are over-represented in the sample as a whole.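 Assay: single dose, 48 h. Readout: percent growth (0 = no net growth; negative = cell death). Active: <10.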 Values without a mark were called inactive. The source made the active and inactive calls.

Key:
Assay in all cases: NCI-60 one-dose screen, 48 h (100 = growth as untreated, 0 = no growth, -100 = all killed)
Settings in all cases: 10 µM unless noted
SR leukemia = tested on: SR leukemia
RPMI-8226 leukemia = tested on: RPMI-8226 leukemia
OVCAR-8 ovarian = tested on: OVCAR-8 ovarian
OVCAR-5 ovarian = tested on: OVCAR-5 ovarian
OVCAR-4 ovarian = tested on: OVCAR-4 ovarian
SK-OV-3 ovarian = tested on: SK-OV-3 ovarian
IGROV1 ovarian = tested on: IGROV1 ovarian
OVCAR-3 ovarian = tested on: OVCAR-3 ovarian
HS 578T breast = tested on: HS 578T breast
NCI/ADR-RES ovarian = tested on: NCI/ADR-RES ovarian
T-47D breast = tested on: T-47D breast
BT-549 breast = tested on: BT-549 breast
MDA-MB-435 melanoma = tested on: MDA-MB-435 melanoma
SW-620 colon = tested on: SW-620 colon
MCF7 breast = tested on: MCF7 breast
HCT-116 colon = tested on: HCT-116 colon
HCC-2998 colon = tested on: HCC-2998 colon
KM12 colon = tested on: KM12 colon

SMILES | growth (SR leukemia) | growth (RPMI-8226 leukemia) | growth (OVCAR-8 ovarian) | growth (OVCAR-5 ovarian) | growth (OVCAR-4 ovarian) | growth (SK-OV-3 ovarian) | growth (IGROV1 ovarian) | growth (OVCAR-3 ovarian) | growth (HS 578T breast) | growth (NCI/ADR-RES ovarian) | growth (T-47D breast) | growth (BT-549 breast) | growth (MDA-MB-435 melanoma) | growth (SW-620 colon) | growth (MCF7 breast) | growth (HCT-116 colon) | growth (HCC-2998 colon) | growth (KM12 colon)
Cc1c2cnccc2c(C)c2c1c1cc(C(=O)O)ccc1n2C | 18.6% | -1.59% (active) | 5.83% (active) | 9.91% (active) | -4.45% (active) | -4.58% (active) | 0.419% (active) | 0.0817% (active) | 8.93% (active) | 3.03% (active) | -10.2% (active) | -1.22% (active) | 5.58% (active) | 7.21% (active) | 1.28% (active) | 2.6% (active) | 4.89% (active) | 5.47% (active)
CCOC(=O)c1ccc2c(c1)c1c(C)c3cnccc3c(C)c1n2C | 14.9% | -29.7% (active) | -21.5% (active) | -46.7% (active) | -14.8% (active) | -21.4% (active) | -62.7% (active) | -47.5% (active) | -27.6% (active) | -33.1% (active) | -23.1% (active) | -54% (active) | -65.8% (active) | -7.3% (active) | -28.9% (active) | -85.2% (active) | -70.7% (active) | -7.02% (active)
COc1cc(C(=O)n2nc(NCCCc3ccccc3)c3cc(N)ccc32)cc(OC)c1OC | 52.3% | 69.5% | 82.8% | 93.3% | 105% | 104% | 110% | 101% | 111% | 68.4% | 66% | 97.1% | 99% | 112% | 89.3% | 90.1% | 105% | 88.5%
O=C(Nc1ncc(Cc2ccccc2)s1)c1ccc2c(c1)OCCO2 | 5.84% (active) | 14.6% | 19% | 28.5% | 46.3% | 25% | 23.4% | -11.3% (active) | 25.1% | 7.95% (active) | 36% | 36.1% | -4.27% (active) | 35.2% | 10.8% | 9.23% (active) | 13.3% | 9.34% (active)
Cc1c(CC(=O)Nc2ccccc2)nnn1-c1ccccc1 | 103% | 103% | 105% | 108% | 115% | 110% | 106% | 115% | 102% | 99.5% | 101% | 112% | 115% | 110% | 99.6% | 106% | 102% | 108%
C/C(=N\NC(=O)c1ccc(C(C)(C)C)cc1)c1ccc(O)cc1O | 19.2% | 28.5% | 22.9% | 39.9% | 15% | 27.7% | 23.8% | 6.18% (active) | 59.8% | 10.3% | 24.4% | 31.2% | 27.7% | 29.9% | 4.92% (active) | 18.5% | 8.71% (active) | 22.8%
Cc1csc(Nc2nc(-c3cccc(Cl)c3)nc(C(Cl)(Cl)Cl)n2)n1 | 58.9% | 13.8% | 58.6% | 46.8% | 70.1% | 70.8% | 83.1% | -18.4% (active) | 43.5% | 51.6% | 5.33% (active) | 96.8% | 54.1% | 42.4% | 20.7% | 37.9% | 7.13% (active) | 13.8%
COc1ccc(C(=O)/C=C/Nc2cc(-c3ccccc3)nn2-c2ccccc2)cc1 | 99.3% | 94.9% | 95.9% | 94.2% | 98.7% | 97.6% | 97.8% | 109% | 107% | 93.2% | 82% | 103% | 99.2% | 84.2% | 87.9% | 85.9% | 99.4% | 99.9%
CNC(=O)c1cc(Oc2ccc3nc(NC(=O)NC(C)C)sc3c2)ccn1 | 30.4% | 73.2% | 88.4% | 117% | 77.8% | 87% | 86.7% | 97.4% | 74.6% | 65% | 64.3% | 86.5% | 0.517% (active) | 53.2% | 53.9% | 57.7% | 79.3% | 39.3%
C#Cc1cccc(Nc2ncnc3ccc(-c4cnc(Cl)c(NS(C)(=O)=O)c4)cc23)c1 | -9.92% (active) | -31.8% (active) | 3.78% (active) | -15.5% (active) | 9.21% (active) | -25% (active) | -55.8% (active) | -72.5% (active) | -21.4% (active) | 7.96% (active) | -46.8% (active) | -35.4% (active) | -55.2% (active) | 2.56% (active) | -0.512% (active) | -55% (active) | -62.5% (active) | -54.3% (active)
Cn1cc(-c2nc(-c3c[nH]c4ccncc34)cs2)c2cc(F)ccc21 | -36.8% (active) | -36.5% (active) | -60.1% (active) | -91.1% (active) | -54.4% (active) | 62.1% | -87.2% (active) | -94.7% (active) | -44.9% (active) | -73.7% (active) | -52.2% (active) | 69.6% | -91% (active) | -65.7% (active) | -71.5% (active) | -95.4% (active) | -80.6% (active) | -95.1% (active)
O=C(Nc1ncc(Cc2ccccc2Cl)s1)c1ccc2c(c1)OCCO2 | 5.14% (active) | 19.3% | 24.2% | 33.2% | 43.5% | 32.5% | 28.4% | -14.4% (active) | 19.8% | 14.5% | 33.9% | 18.7% | -19.5% (active) | 31.9% | 12.4% | 7.38% (active) | 19.6% | 6.53% (active)
N#C/C(=C/C=C/c1ccccc1)S(=O)c1ccccc1 (stereo unspecified) | 3.12% (active) | -8.55% (active) | 14.1% | -55.4% (active) | 18.6% | 32.3% | 1.27% (active) | -82.2% (active) | 15.8% | 11.9% | -20.1% (active) | -77.9% (active) | -29.8% (active) | -40.4% (active) | -40.2% (active) | -89.6% (active) | -88.9% (active) | -42.4% (active)
C#CCOc1cc(/C=N/Nc2nc(-c3ccc(OC)cc3)cs2)ccc1O | 74.4% | 63.3% | 87.9% | 97.1% | 71.7% | 99.4% | 91.8% | 86.3% | 95.8% | 85.1% | 61.2% | 84.5% | 94.7% | 94.8% | 68.9% | 76.5% | 92.4% | 88.6%
Oc1cccc(-c2nc(-c3n[nH]c(=S)n3-c3ccccc3)cc3c2[nH]c2ccccc23)c1 | 19.2% | 17.8% | 24.7% | 73.1% | 56.8% | 37.3% | 24% | 3.83% (active) | 35.1% | 91.6% | 47.7% | -15.9% (active) | 3.44% (active) | 20% | 17.8% | 10.6% | -15.2% (active) | 13%
Cc1nc2sc(C(=O)Nc3ccccc3)c(N)c2cc1C(O)c1ccccc1 (stereo unspecified) | -5.59% (active) | 5.65% (active) | 19.2% | 33.2% | 46.9% | 27.3% | 27.7% | 5.62% (active) | 8.01% (active) | 15% | 54.6% | 67.9% | -18.3% (active) | 24.1% | 17% | 11.8% | 15.4% | 18.3%
O=C(OCc1ccc2c(Br)cc(Br)c(O)c2n1)N1CCN(C(=O)c2cc3ccccc3[nH]2)CC1 | 31.3% | 34.3% | 25.5% | 54.3% | 26% | 40.1% | 31.5% | 31.3% | 48.2% | 7.07% (active) | 27.9% | 56% | 43.9% | 25.3% | 29.5% | 22.4% | 53.1% | 29.5%
